Source: PubChem BioAssay (National Center for Advancing Translational Sciences (NCATS))
MCF10A rereplic – inducers of DNA re-replication in MCF 10A breast cells | Potency, µM (highest dose often 46.1 µM), for the others: at the top dose activity, positive = re-replication, hits mostly activators | MCF 10A DNA re-replication, Hoechst nuclear intensity, 48 h | AID 624296 | 350,000 tested, 2.9% active; also: potency is read from the fitted curve at half-maximal effect; % of control where 0% means no effect; nearly all actives have a fitted effect of over 50% in size
BCR signal inh – inhibitors of chronic active B-cell receptor signaling; 340,000 tested, 0.05% active; Potency, µM (titrated, usually from 46.1 µM), without a hit: top-dose activity change, negative = inhibition, usual class: inhibitors; ABC-DLBCL IkBa-CBG/CBR reporter, luminescence ratio, 4 h; active = well fitted inhibition curve with a large enough effect in the signal ratio, with a control signal flat, not every such curve was filed as active; inconclusive = small, poorly fitted or top-dose-only effect, or effect the other way, or a change in a side signal; the % refers to the signal ratio;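 also: potency is read from the fitted curve at half-maximal effect; plate controls were basal doxycycline-induced cells for no effect and cells given 10 µM MG132 for full effect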
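Compounds up to 46 uM were incubated four hours with TMD8 cells whose green CBG68 luciferase is fused to IkappaBalpha; red CBR luminescence normalised the signal, and concentration-effect curves were fitted to fusion, red and ratio data.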
TDP1 cell CPT – growth inhibition of DT40 Tdp1-/-;hTDP1 cells with camptothecin (screen for TDP1 inhibitors); chicken DT40 Tdp1-/-;hTDP1 cells + 20 nM CPT, ATP luminescence, 48 h; Potency, µM (top dose mostly 46.2 µM), without a hit: top-dose activity change, negative = growth inhibition, actives largely listed as inhibitors; 420,000 tested, 12% active; also: potency is read from the fitted curve at half-maximal effect; % is scaled to controls: 0 for no effect and ±100 for the full control effect; nearly all actives have a fitted effect of over 55% in size
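Chicken DT40 Tdp1-/- cells stably complemented with human TDP1 were seeded at 400 cells/well in medium containing 20 nM camptothecin, exposed to pin-transferred compounds, and grown at 37 °C for at least 48 hr. Viability was read as ATP luminescence.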
DT40 TDP1 no CPT – qHTS for Inhibitors of human tyrosyl-DNA phosphodiesterase 1 (TDP1): qHTS in cells in absence of CPT; DT40 Tdp1-/- hTDP1 cells, no CPT, ATP luminescence, 48 h; Potency, µM (highest dose often 46.2 µM), for the others: at the highest dose activity change, negative = growth inhibition, actives largely listed as inhibitors; 420,000 tested, 15% active; also: potency is read from the fitted curve at half-maximal effect; % is scaled to controls: 0 for no effect and ±100 for the full control effect; nearly all actives have a fitted effect of over 55% in size
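No-CPT arm: Tdp1-/-;hTDP1 DT40 cells (400/well) plus compounds, incubated ≥48 hr at 37 °C. Readout CellTiter-Glo luminescence.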
IL1B secr inh – blocks inflammasome-driven IL-1 beta release; 360,000 tested, 4.7% active; THP-1 LPS/ATP IL-1B secretion, AlphaLISA, 16 h; hits give low values; activity change, % at 57.5 µM; AID 743279; in the data active = activity change below about -50%; inconclusive = mostly about -30% to -49%; also: % is scaled to controls: 0 for no effect and ±100 for the full control effect
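Secreted IL-1B measured by AlphaLISA bead assay after 16 h compound exposure of THP-1 cells; compounds (final up to 57.5 uM) added 1 h before LPS (250 ng/mL) and ATP (1.25 mM) stimulation; lower signal means less secretion.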
SW480 rerep – induces DNA re-replication in SW480 colon adenocarcinoma cells; SW480 DNA re-replication, Hoechst DNA content imaging, 48 h; Potency, µM (top dose mostly 46.1 µM), inactives show top-dose re-replication activation, hits mostly activators; 340,000 tested, 1.8% active; also: potency is read from the fitted curve at half-maximal effect; % of control where 0% means no effect; nearly all actives have a fitted effect of over 55% in size
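250 cells/well; 23 nL cpd via pin tool; 48 hr, 37 C, 5% CO2; Hoechst 40 min; imager read of total nuclear intensity, ex 405/em 500-530 nm.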
Starred values were filed as active, the others as inactive; i = inactive; u = inconclusive; x = no result given. Shown are actives, neighbours in structure and some others; about 19% of the full set was active somewhere. Unless noted, calls follow the shape of the dose curve; as a rule, active = well fitted curve in the direction sought with a large enough effect; inconclusive = small, poorly fitted or top-dose-only effect, or another doubt; inactive = no such curve, though single readings can be large; an effect the other way counts as inactive or inconclusive.

SMILES	MCF10A rereplic	BCR signal inh	TDP1 cell CPT	DT40 TDP1 no CPT	IL1B secr inh	SW480 rerep
NCCCC[C@H]1CNC(=S)N1CCc1cc(C(F)(F)F)cc(C(F)(F)F)c1	-6%	1%	u	u	-51*	1%
CCCOc1c(Br)cc(C(=O)OCc2cc(=O)n3ccsc3n2)cc1OC	0%	x	5.8µM*	10µM*	8	0%
Cc1ccc(C)c(Cn2c(=O)n(C(C)C)c(=O)c3oc4ccccc4c32)c1	x	x	9%	-2%	x	x
Cc1ccc(S(=O)(=O)c2cn(Cc3ccccc3Cl)c3ccc(F)cc3c2=O)cc1	x	x	18µM*	16µM*	x	x
CC(=O)Nc1ccc(NC(=O)C2CCCN2S(=O)(=O)c2cccc3nsnc23)cc1 (centres undefined)	0%	u	-8%	2%	30	-7%
Cc1cn([C@H]2C[C@H](O)[C@@H](/C=C/C(=O)NCc3ccc4c(c3)OCO4)O2)c(=O)[nH]c1=O	x	x	7%	2%	3	x
CCCCN(CCCC)C(=S)N/N=C/c1c(C)[nH]n(-c2ccccc2)c1=O	u	-11%	2.1µM*	2.6µM*	92	u
CCC(=O)NCCc1nc2cc(NC(=O)c3ccco3)ccc2n1C	2%	u	9%	3%	5	-4%
Cc1cccc(N/N=C/c2ccccc2O)c1	u	u	23%	-8%	-9	-1%
CCN(CC)c1ccc(N=Nc2ccc(S(=O)(=O)N(C)C)cc2)c(S(=O)(=O)NCC[n+]2ccccc2)c1	x	x	-20%	-30%	x	x
NCCCC[C@H]1CNC(=S)N1CCCCC1CCCCC1	u	u	9.2µM*	7.3µM*	-2	-9%
COc1ccccc1N=c1oc2cc(O)ccc2cc1C(N)=O	18µM*	u	u	u	u	11µM*
CCN(CC(=O)Nc1c(F)cccc1F)C(=O)c1cccnc1Sc1ccccc1	15%	0%	-14%	-11%	-11	u
Cc1ccc(S(=O)(=O)c2cn(Cc3ccccc3F)c3cc4c(cc3c2=O)OCO4)cc1	x	x	5.8µM*	u	x	x
CCCC(=O)N(c1ccc(OCC)cc1)S(=O)(=O)c1ccc2c3c(cccc13)C(=O)N2C	u	0%	15µM*	13µM*	-9	6%
Cc1cc(C)nc(NC(=O)/C=C/c2ccccc2Cl)n1	1%	u	8%	-12%	u	-2%
Cc1ccc(S(=O)(=O)N(Cc2cccnc2)Cc2cc3ccccc3[nH]c2=O)cc1	68%	11%	u	u	-6	-9%
O=C(CC(=O)c1cc(Cl)ccc1O)c1ccccc1	21µM*	u	2.3µM*	4.6µM*	39	u
COc1ccccc1NC(=O)CNC(=O)CC12CC3CC(CC(C3)C1)C2	u	-2%	1.6µM*	-70%	-2	u
O=C(CSc1nc2ccccc2o1)N1N=C(c2cccs2)CC1c1ccc(F)cc1 (centres undefined)	12%	5%	u	u	15	-2%
COc1ccc2c(CNCc3ccc(C)o3)c(C(=O)O)n(Cc3ccccc3C)c2c1	x	x	7.3µM*	3.3µM*	x	x
Oc1ccccc1-c1nnc2n1CCCCC2	-5%	0%	12%	-15%	0	-4%
O=C(C1=C[C@H](C2CCCCC2)C[C@H](OCc2ccc(CO)cc2)O1)N1CCOCC1	-15%	-16%	u	u	8	u
Fc1ccccc1CNC(=S)Nc1cccc(C(F)(F)F)c1	u	u	u	23µM*	-98*	8%
Cc1ccc(-c2nnc(Nc3ccc(Cl)cc3)c3ccccc23)cc1S(=O)(=O)NCC1CCCO1 (centres undefined)	x	x	u	21µM*	x	x
SMILES	MCF10A rereplic	BCR signal inh	TDP1 cell CPT	DT40 TDP1 no CPT	IL1B secr inh	SW480 rerep
COc1ccccc1-c1nc(SCC(=O)Nc2ccc(C)c(C)c2)n[nH]1	x	x	23µM*	23µM*	x	x
Cc1ccc(S(=O)(=O)NCCC(=O)N2CCOCC2)cc1C	0%	-1%	-1%	-2%	16	-6%
Cc1ccc(OCCN2CCN(C(=O)CCC(=O)Nc3nnc(C(C)C)s3)CC2)cc1	0%	-8%	u	23µM*	-19	-1%
COc1ccc(CN(C(=O)c2oc3ccccc3c2C)C2CCS(=O)(=O)C2)cc1 (centres undefined)	u	-9%	-1%	u	-12	0%
O=C(c1cc2ccccc2oc1=O)N(Cc1cccs1)CC1CCCO1 (centres undefined)	4%	2%	u	u	-12	-4%
O=C(CCl)N1N=C(c2cccs2)CC1c1ccco1 (centres undefined)	18µM*	u	2.9µM*	2.9µM*	-100*	12µM*
NC(Cc1ccc(C(F)(F)F)cc1)c1csc(Nc2ccc(C(=O)NCCCO)cn2)n1 (centres undefined)	x	x	u	16µM*	-23	x
Nc1c(C(=O)NC2CCCC2)c2nc3ccccc3nc2n1N	u	u	u	23µM*	-4	2%
Cc1ccc2c(c1)N(C(=O)NC1CCCCC1)C(C)(C)CC2C (centres undefined)	9.2µM*	u	-26%	u	14	u
CC(C)(C)c1ccc(C(=O)N2CCCN(C(=O)c3ccc(C(C)(C)C)cc3)CC2)cc1	8%	1%	u	13µM*	0	-3%
